Assay results as given in PubChem BioAssay AID488890 (Southern Research Specialized Biocontainment Screening …, 2010).
Hit rate of the full screen: of about 320,000 compounds, about 1,300 (0.41%) were called active. About 3% were inconclusive and are not listed. The rule behind the calls is not given here. Not all results are given here. Measured potencies and affinities stand elsewhere.

Assay: growth inhibition of non-replicating M. tuberculosis (AID 488890);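 note: plate controls were DMSO cells for no effect and high antibiotic wells for full effect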
Conditions: Mycobacterium tuberculosis non-replicating, at 25 µM, stronger effect = higher value

Q: With `O=C(CC1C(=O)NCCN1Cc1cccc(Oc2ccccc2)c1)NCCc1ccncc1` (stereo not drawn) as the compound, how does the inhibition read?
A: 12.8%

Q: Which inhibition does the source give for `Cc1cccc(NC(=O)c2c(O)c3ccccc3n(C)c2=O)c1` here?
A: 13.4%

Q: For `COc1ccc(C(=O)OCC(=O)NC(=O)NC(C)C)cc1OC`, which inhibition is on record?
A: -0.28%

Q: For `Cc1ccc(C(C)NC(=O)C2CCCO2)cc1C` (stereo not drawn), which inhibition is on record?
A: 16.5%

Q: For `CC(NC(=O)C1CCCO1)c1ccccc1` (stereo not drawn), which inhibition is on record?
A: 17.7%

Q: For `COc1cc2ccccc2cc1C(=O)N1CCCCC1`, which inhibition is on record?
A: 12%

Q: With `COC(=O)C1=C(C)N(Cc2ccccc2)C(=NCc2ccc(OC)cc2)N[C@H]1c1cccc(F)c1` as the compound, how does the inhibition read?
A: 79.1%

Q: For `COC(=O)C1=C(C)N(Cc2ccccc2)C(=NCc2cc(OC)c(OC)c(OC)c2)N[C@H]1c1cccc(F)c1`, which inhibition is on record?
A: 65.1%

Q: With `C=CCn1c(O)c(/C=N/NC(=O)c2ccncc2)c(=O)[nH]c1=O` as the compound, how does the inhibition read?
A: 58%

Q: Which inhibition does the source give for `COc1ccccc1C(=O)CC(=O)c1ccccc1` here?
A: 52.4%

Q: Which inhibition does the source give for `Cc1nc2ccccc2c(=O)n1-c1cc([N+](=O)[O-])cc([N+](=O)[O-])c1` here?
A: 19.9%

Q: For `O=[N+]([O-])c1cnc2ccccc2c1`, which inhibition is on record?
A: -10.7%

Q: With `O=c1c2ccccc2nc2ccccn12` as the compound, how does the inhibition read?
A: -2.46%

Q: With `Nc1c(-c2cccc([N+](=O)[O-])c2)nc2ccccn12` as the compound, how does the inhibition read?
A: 6.84%

Q: Which inhibition does the source give for `CCCOc1ccc(-c2nc(C#N)c(N3CCN(C)CC3)o2)cc1` here?
A: 30.2%

Q: For `CCOc1ccc(CCNC(=O)COC(=O)CCC(=O)c2cccs2)cc1OCC`, which inhibition is on record?
A: 11.4%

Q: With `Cc1ccc(/C(=N\S(=O)(=O)c2ccc(Br)cc2)Nc2ccccc2C)cc1` as the compound, how does the inhibition read?
A: -11%

Q: With `COc1ccc(NC(=O)CSCC(=O)NC2(C)CCS(=O)(=O)C2)cc1` (stereo not drawn) as the compound, how does the inhibition read?
A: -8.31%

Q: With `CCn1ccnc1[C@@H]1C[C@H]2CN(Cc3ccccc3OC)C(=O)[C@]23CCCN13` as the compound, how does the inhibition read?
A: 29.3%

Q: For `CCN(Cc1ccncc1)C(=S)Nc1ccccc1`, which inhibition is on record?
A: -19.8%

Q: With `COc1cc(C=O)c(Cl)cc1OCC(N)=O` as the compound, how does the inhibition read?
A: -0.64%

Q: With `CCOC(=O)C(C)Oc1ccsc1C(=O)OC` (stereo not drawn) as the compound, how does the inhibition read?
A: 53.8%

Q: With `O=C(Nc1ccccc1N1CCCC1)c1cccnc1Cl` as the compound, how does the inhibition read?
A: 7.22%

Q: Which inhibition does the source give for `Cc1ccc(NC(=S)N2CCN(S(=O)(=O)c3ccccc3)CC2)cc1` here?
A: -12.6%

Q: With `Cc1ccc(OCC(=O)N2CCc3ccccc32)cc1` as the compound, how does the inhibition read?
A: 43%

Q: Which inhibition does the source give for `O=C(COc1ccc(F)cc1)N1CCCc2ccccc21` here?
A: 74.6%

Q: For `CC(=O)NC(Cc1c[nH]c2ccccc12)C(=O)OCC(=O)Nc1cc(C)on1` (stereo not drawn), which inhibition is on record?
A: -1.64%

Q: With `Cn1nnnc1Sc1ccc(C(=O)O)cc1[N+](=O)[O-]` as the compound, how does the inhibition read?
A: -12.4%

Q: For `O=C(O)c1ccc(Sc2nnnn2-c2ccccc2)c([N+](=O)[O-])c1`, which inhibition is on record?
A: 29.1%

Q: For `O=C(c1cc2n(n1)C(C(F)(F)F)CC(c1ccco1)N2)N1CCN(c2ccccn2)CC1` (stereo not drawn), which inhibition is on record?
A: 8.02%

Q: With `NC(N)=N/N=C/c1ccccc1` as the compound, how does the inhibition read?
A: 13.1%

Q: Which inhibition does the source give for `CCN(Cc1ccccc1)c1ccc(/C=N/N2CCOCC2)cc1` here?
A: 12.8%

Q: For `O=C1c2ccccc2NC(c2ccco2)N1NS(=O)(=O)c1ccccc1` (stereo not drawn), which inhibition is on record?
A: 1.96%

Q: Which inhibition does the source give for `O=[N+]([O-])c1ccc(Oc2ccc(-c3nnco3)cc2)c(Cl)c1` here?
A: -9.83%

Q: Which inhibition does the source give for `O=C(CCc1nc(-c2ccccc2Cl)no1)NCc1ccco1` here?
A: 43.2%

Q: With `O=[N+]([O-])c1ccc(NCCO)c2ncccc12` as the compound, how does the inhibition read?
A: 9.39%

Q: Which inhibition does the source give for `CCNCCNc1ccc([N+](=O)[O-])c2cccnc12` here?
A: 79.3%

Q: For `O=C(CCSc1ccccc1)N1CCOCC1`, which inhibition is on record?
A: 14.3%

Q: Which inhibition does the source give for `O=C(CCSc1nnc(-c2ccco2)o1)N1CCOCC1` here?
A: 75.9%

Q: Which inhibition does the source give for `O=C(CCSc1ccccc1)N1CCN(c2ccccc2)CC1` here?
A: 10.9%

Q: For `O=C(CCSc1nnc(-c2ccc(O)cc2)o1)N1CCOCC1`, which inhibition is on record?
A: 70.5%

Q: With `Cc1cc(OCC(=O)N[C@@H](Cc2c[nH]c3ccccc23)C(=O)O)c2c(C)c(C)c(=O)oc2c1` as the compound, how does the inhibition read?
A: 5.84%

Q: With `O=C(CN1C(=O)C(=O)c2ccccc21)c1ccccc1` as the compound, how does the inhibition read?
A: 27%

Q: Which inhibition does the source give for `COc1ccc(-n2c(-c3ccccc3)cc3c2CCCC3=O)cc1` here?
A: 17.2%

Q: With `CCCCCCNc1nc(OC)nc(N2CC3CC(C2)c2cccc(=O)n2C3)n1` (stereo not drawn) as the compound, how does the inhibition read?
A: 3.85%

Q: With `COc1ccc(O)cc1` as the compound, how does the inhibition read?
A: -8.51%

Q: Which inhibition does the source give for `COc1ccc(-c2ccc(OC)cc2)cc1` here?
A: 10.9%

Q: Which inhibition does the source give for `COC(=O)c1ccc(COc2ccc(/C=N/O)cc2)o1` here?
A: 29.5%

Q: For `CCc1ccc(OCc2ccc(C(=O)OC)o2)cc1`, which inhibition is on record?
A: 72.2%

Q: Which inhibition does the source give for `COc1ccc(-n2cnc3cc(C(=O)N4CCOCC4)ccc32)cc1` here?
A: -8.02%

Q: Which inhibition does the source give for `O=C(NC(Cc1ccccc1)C(=O)O)NC12CC3CC(CC(C3)C1)C2` (stereo not drawn) here?
A: -6.43%

Q: Which inhibition does the source give for `CCN(CC)CCn1c(=S)[nH]c2cc(C(=O)NCc3ccccc3Cl)ccc2c1=O` here?
A: 35%

Q: For `Cc1ccc(C2C(C#N)=C(N)Oc3n[nH]c(-c4cccnc4)c32)o1` (stereo not drawn), which inhibition is on record?
A: -0.74%

Q: For `N#CC1=C(N)Oc2n[nH]c(-c3ccccc3)c2C1c1cccnc1` (stereo not drawn), which inhibition is on record?
A: 9.98%

Q: For `O=C(OCC(=O)c1cccc2ccccc12)c1ccc(CO)cc1`, which inhibition is on record?
A: 60%

Q: Which inhibition does the source give for `CCCN(CCC)c1nc2ccccc2n2c(C)nnc12` here?
A: 17.5%

Q: Which inhibition does the source give for `O=C(N/N=C\c1c(O)ccc2ccccc12)c1ccc(O)cc1` here?
A: 27.8%

Q: For `O=C(N/N=C\c1c(O)ccc2ccccc12)c1ccc(Cn2cccn2)o1`, which inhibition is on record?
A: -4.74%
